# Assay results published in PubChem BioAssay (NCI).
# Where “and” joins values, the source holds several entries; their conditions need not be identical. Equal entries are not always repeated. This is part of a sample that, as a whole, favours compounds with a hit. Of some 83,000 tested, about 20% had one in any assay.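 Note: values are percent growth. 100 is the growth of untreated cells, values between 100 and 0 indicate rising inhibition; between -100 and 0 indicates cell death.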 Calls of active or inactive are those of the source. How the source made its calls: active means growth percent below 10; inactive means the rest.
# System: MDA-MB-468 breast
# Experiment: NCI-60 one-dose screen, 48 h (100 = growth as untreated, 0 = no growth, -100 = all killed)
# Settings: 10 µM unless noted
row,SMILES,growth
1,COc1cc(C2CC(c3cccc(Nc4ccnc5cc(Cl)ccc45)c3)=NN2C=O)cc(OC)c1OC (stereo not given),-37.1% (active)
2,CN1CCN(c2ccc(NC(=O)c3nc4ccc5[nH]ncc5c4c4c3CCCC4)cc2C(F)(F)F)CC1,44% (inactive)
3,CN1CCN(Cc2ccc(NC(=O)c3cncc(C#Cc4cnc5ccc(NCCCO)nn45)c3)cc2C(F)(F)F)CC1,-59.6% (active)
4,CC1(C)[C@@H](O)CC[C@]2(C)[C@H]3CC[C@@H]4[C@H]5[C@H](C(=O)/C=C\c6ccccn6)CC[C@]5(O)CC[C@@]4(C)[C@]3(C)CC[C@@H]12,23.8% (inactive)
5,Nc1ccccc1SC1CC(=O)N(c2cccc3ccccc23)C1=O (stereo not given),87% (inactive)
6,N=C(N)N=Nc1ccc(NN=C(N)N)c2ccccc12,-27.2% (active)
7,COC(=O)C(C)[C@H]1CC[C@@H]2[C@]1(C)CC=C1[C@]23C=C[C@]2(C[C@@H](OC(C)=O)CC[C@]12C)C(C(=O)OC)C3C(=O)OC (stereo not given in full),94.1% (inactive)
8,CO[C@@]12C=C[C@@]34CCC(=O)N3c3ccccc3[C@@H](O1)C4C2,108% (inactive)
9,CCCCC1=C(Br)C(=O)c2nc(C)ccc2C1=O,92.6% (inactive)
10,C=C1C(=O)C2CCN1CC2,101% (inactive)
11,CCOC(=O)[C@H](CSSc1ncnc2cc[nH]c12)NC(=O)[C@@H](C)c1ccc2cc(OC)ccc2c1,5.8% (active)
12,COC(=O)Nc1ccc2ccc3c(NC(=O)OC)ccc4ccc1c2c43 (tested in a mixture with another compound),40.9% (inactive)
13,Cc1ccc(OCCOCCOCCOCCOc2ccc(C)n(O)c2=S)c(=S)n1O,-13.8% (active)
14,Cc1cc(N)cc(C)c1-c1c(Br)cc(N)cc1Br,-28% (active)
15,CCOC(=O)c1cc(/C=C/c2cccc(Cl)c2)on1,60.3% (inactive)
16,Clc1cc(Cl)c(OCCCCCCN2CCNCC2)c(Cl)c1,-12.2% (active)
17,N#CCc1ncc(-c2ccc(C(F)(F)F)cc2)c(NC2CCCCCC2)n1,42.3% [100 µM] (inactive)
18,O=c1cc(C(F)(F)F)[nH]c(=S)[nH]1,110% (inactive)
19,COc1cc2c(c(OC)c1OC)C(=O)N[C@@H]1[C@@H](O)[C@@H](O)[C@H](O)C[C@@H]21,102% (inactive)
20,CCN(CC)S(=O)(=O)c1ccc(S(=O)(=O)N2CCC[C@@H](C(=O)N3CCN(c4nc(C(C)C)no4)CC3)C2)cc1,12.4% (inactive)

row,SMILES,growth
1,Cc1cc(NCc2cc(Nc3ccnc4cc(Cl)ccc34)ccc2F)nc(N2CCN(c3ccccc3)CC2)n1,30.2% (inactive)
2,CC(=O)O[C@@H]1C[C@]2(C(C)C)O[C@@]1(C)[C@@H]1CCC(C)=C1[C@@H]2OC(=O)/C=C/c1ccccc1,81.5% (inactive)
3,O=C([C@@H](COCc1ccccc1)N1C(=O)[C@@H](N2C(=O)OC[C@@H]2c2ccccc2)[C@H]1/C=C/c1ccccc1)N1CCC(CCN2CCCCC2)CC1,64.8% (inactive)
4,CN(C)CCCN1c2ccccc2CCc2ccccc21,39.6% (inactive)
5,COc1ccc(-c2cnc(SCC(=O)Nc3ccc(-c4nc5ccccc5s4)cc3)n2-c2ccc(OC)cc2)cc1,-12.7% (active)
6,CCCCCN1C=C/C(=C\C(=O)N(C)c2ccccc2Br)c2ccccc21,71.2% (inactive)
7,COc1c(Cl)c2c(c(OC)c1OC)-c1ccc(SC)c(=O)cc1[C@@H](NC(=O)OCC(F)(F)F)CC2,-15.5% (active)
8,COc1ccc(C2=Nn3c(NN)nnc3SC2)cc1,106% (inactive)
9,CCN(CC)CCOc1ccc(/C(=C(\C)Cc2ccc(OC)cc2)c2ccc(O)cc2)cc1,-18.7% (active)
10,CNCCCNc1nc2ccccc2c2c(=O)c3cc(F)ccc3sc12,-57.3% (active)
11,Cn1cc(-c2cc3c(Nc4ccc(CC(=O)Nc5cc(C(C)(C)C)on5)cc4)ncnc3[nH]2)cn1,-74.3% (active) and -62.1% (active)
12,CCOC(=O)/C=C(/C)Sc1cc(O)c2ccccc2c1O,29.9% (inactive)
13,COc1cc(OCc2cccc(-c3ccc4c(c3)OCCO4)c2C)cc(OC)c1C=O,21.8% (inactive)
14,CCOc1nc(-c2ccccc2)cc2c(O)c(C(=O)N/N=C/c3ccc(O)cc3O)[nH]c(=O)c12,29.9% (inactive)
15,NC(=O)c1c(NC(=O)c2ccccn2)sc2c1CCC(=O)C2,6.36% (active)
16,Cc1ccc2c(n1)C(=O)C(Cl)=C(Nc1ccc(C(F)(F)F)cc1)C2=O,-48.5% (active)
17,O=C(N/N=C\c1c(O)ccc2ccccc12)C1CC1,11.8% (inactive)
18,COc1ccc(NC(=O)Nc2ccc3c(ccn3C(=O)c3cccc(F)c3)c2)cc1,86.6% (inactive)
19,N#Cc1c(-c2ccc(Cl)cc2)csc1NC(=O)Nc1cccc(C(F)(F)F)c1,7.03% (active)
20,COc1cc2c(cc1O)CCc1cc(O)cc(OC)c1-2,98% (inactive)
